RXFP1 antagonist: qHTS Assay for Antagonists of the Relaxin Receptor RXFP1; Relaxin receptor 1 (Homo sapiens), Q9HBX9; HEK293-RXFP1, relaxin-stimulated cAMP HTRF, 30 min; stronger effect = lower value; activity change, negative = inhibition, % at 57.5 µM; hit rate 0.59% among 350,000; AID 1259400, 2018;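 active = activity change of -60% or lower, but not beyond a set lower limit; inconclusive = change between -60% and -40%, or beyond the set limit; inactive = change above -40%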; also: % is scaled to controls: 0 for no effect and ±100 for the full control effect
Target sequence (Q9HBX9 whole entry, looked up): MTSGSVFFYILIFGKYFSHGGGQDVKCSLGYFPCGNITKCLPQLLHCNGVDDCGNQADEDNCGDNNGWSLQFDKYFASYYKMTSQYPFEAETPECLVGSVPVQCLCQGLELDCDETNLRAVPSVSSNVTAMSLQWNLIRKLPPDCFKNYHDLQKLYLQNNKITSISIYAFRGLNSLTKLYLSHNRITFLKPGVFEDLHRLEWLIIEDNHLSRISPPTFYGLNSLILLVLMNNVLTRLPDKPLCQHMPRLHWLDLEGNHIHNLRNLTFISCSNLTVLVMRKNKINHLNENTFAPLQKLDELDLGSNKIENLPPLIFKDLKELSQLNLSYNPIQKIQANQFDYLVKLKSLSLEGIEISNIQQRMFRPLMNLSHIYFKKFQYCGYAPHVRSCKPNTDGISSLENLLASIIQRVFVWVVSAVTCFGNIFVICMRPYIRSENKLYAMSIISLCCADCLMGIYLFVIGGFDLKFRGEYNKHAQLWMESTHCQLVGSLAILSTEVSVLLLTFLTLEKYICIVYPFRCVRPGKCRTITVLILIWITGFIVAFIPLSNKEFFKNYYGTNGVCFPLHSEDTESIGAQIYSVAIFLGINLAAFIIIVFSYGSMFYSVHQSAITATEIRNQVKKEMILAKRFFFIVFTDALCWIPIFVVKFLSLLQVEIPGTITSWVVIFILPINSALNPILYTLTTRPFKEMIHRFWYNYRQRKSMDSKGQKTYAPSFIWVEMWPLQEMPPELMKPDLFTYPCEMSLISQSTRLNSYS
Mm-Cpn inhibitor: Inhibitors of TCP-1 ring complex (TRiC) of Methanococcus maripaludis (MmCpn): qHTS; Chaperonin Mm-Cpn (Methanococcus maripaludis); purified Mm-Cpn ATPase, ADP Transcreener TR-FRET; Potency, µM (series often up to 76.9 µM), for inactives: at the top dose activity, negative = inhibition, hits mostly inhibitors; hit rate 0.031% among 330,000; also: potency is read from the fitted curve at half-maximal effect; % is scaled to controls: 0 for no effect and ±100 for the full control effect; nearly all actives have a fitted effect of over 80% in size
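Eu-cryptate anti-ADP/ADP-d2 competition gives a ratio inversely related to ADP. Enzyme at 25 nM was pre-exposed to compound for 10 min, then given 10 uM ATP for 30 min, 37°C throughout.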
gsp agonist: qHTS for Agonist of gsp, the Etiologic Mutation Responsible for Fibrous Dysplasia/McCune-Albright Syndrome: qHTS; gsp mutant cells, cAMP HTRF, 30 min; Potency, µM (top dose mostly 76.9 µM), inactives show top-dose activation (cAMP increase), most hits filed as activators; hit rate 0.13% among 340,000; AID 624287, 2012; active = well fitted activation curve with a large enough effect; inconclusive = small, poorly fitted or top-dose-only effect, or another doubt; inactive = no such curve, though single readings can be large or run the other way; cell line not stated here;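 also: phosphodiesterase inhibitor Ro 20-1724 added with compounds to block cAMP breakdown; potency is read from the fitted curve at half-maximal effect; nearly all actives have a fitted effect of over 60% in size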
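Cells in DMEM/10% FBS with G418 were pretreated with compounds in DMSO plus […] (300 uM stock) for 30 min at 37C. cAMP was measured by HTRF (cAMP-d2 plus anti-cAMP antibody-K) after 30 min at room temperature.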
CCT modulator: High-Throughput Screening for Modulators of Cytosolic Chaperonin Activity. purified chaperonin ATPase assay, HTRF ADP detection, 30 min. hit rate 0.3% among 360,000. activity change, % (no concentration beside the values), hits read low; in the data active = activity change below about -30%; also: % is scaled to controls: 0 for no effect and ±100 for the full control effect
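Nucleotide hydrolysis assay: TRiC at 20–40 nM final (set by batch activity) with 10 uM ATP, 30 min at 37 °C, in presence of 76 uM compound. Detection by competitive ADP HTRF, 30 min ambient.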
RXFP1 ag: qHTS Assay for Agonists of the Relaxin Receptor RXFP1. Relaxin receptor 1 (Homo sapiens), Q9HBX9. HEK293T-RXFP1 cAMP TR-FRET, 30 min; response scale: percent of porcine relaxin response, buffer zero. Potency, µM (series often up to 57.5 µM), for inactives: at the highest dose activation, usual class: activators. hit rate 0.3% among 370,000; also: potency is read from the fitted curve at half-maximal effect; % is scaled to controls: 0 for no effect and ±100 for the full control effect; nearly all actives have a fitted effect of over 60% in size
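HEK293T cells stably expressing RXFP1 were pretreated with the PDE4 inhibitor Ro 20174, exposed to compounds for 30 min at 37C, lysed, and cAMP was read by TR-FRET. Data normalized to buffer (basal) and 29 nM porcine relaxin (100%).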
gsp antag: qHTS for Antagonists of gsp, the Etiologic Mutation Responsible for Fibrous Dysplasia/McCune-Albright Syndrome: qHTS; gsp-mutant cells, cAMP HTRF, 30 min; Potency, µM (series often up to 76.9 µM), for inactives: at the top dose activity change, negative = inhibition, hits mostly inhibitors; hit rate 0.4% among 340,000; AID 624288, 2012; calls by dose curve; cell line not stated here;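 also: intracellular cAMP measured with PDE inhibitor Ro 20-1724 present during compound exposure; potency is read from the fitted curve at half-maximal effect; % is scaled to controls: 0 for no effect and ±100 for the full control effect; nearly all actives have a fitted effect of over 65% in size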
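HTRF cAMP read-out (cAMP-d2 plus anti-cAMP antibody-K in lysis buffer, 30 min RT). Before lysis, cells are exposed to compounds with […] for 30 min at 37C in DPBS containing Ca/Mg, BSA and Tween 20.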
The depositor's hits bear a star; ! = not active in a repeat; [ ] = dose if it differs, or a comment. In the library only some 1.2% were active in any assay of this set; here they are far more common. Unless noted, calls follow the shape of the dose curve; as a rule, active = well fitted curve in the direction sought with a large enough effect; inconclusive = small, poorly fitted or top-dose-only effect, or another doubt; inactive = no such curve, though single readings can be large; an effect the other way counts as inactive or inconclusive.

`Cc1cc(C)n(-c2ccc(NN=C(C#N)C#N)cc2)n1` gave RXFP1 antagonist -14, Mm-Cpn inhibitor -1%, gsp agonist -1%, CCT modulator 0, RXFP1 ag -1% and gsp antag inconclusive.
CCCCCCCSc1cc(OC)c(CCNC)cc1OC was read as RXFP1 antagonist -70*, Mm-Cpn inhibitor 1%, gsp agonist -81%, CCT modulator 0, RXFP1 ag 0% and gsp antag 14%.
Screening CCOc1ccc(-c2cc(C)[n+](CCc3ccc(OC)c(OC)c3)c(-c3ccc(OCC)cc3)c2)cc1 returned RXFP1 antagonist -84*, Mm-Cpn inhibitor -1%, gsp agonist 9%[15.4 µM], CCT modulator -3, RXFP1 ag 2% and gsp antag -14%.
CC[C@H](O)C(C[C@H](C)N(C)C)(c1ccccc1)c1ccccc1 was read as RXFP1 antagonist 18.
Screening COc1ccc(Cn2c(O)c(/C=N/NC(=O)c3ccccc3)c(=O)[nH]c2=O)cc1 returned RXFP1 antagonist 5, Mm-Cpn inhibitor 3%, gsp agonist -31%, CCT modulator -2, RXFP1 ag -1% and gsp antag 3%.
Screening C[C@]12CCC3C(CC[C@H]4C[C@@H](O)CC[C@]34C)C1=CC[C@@H]2O (some centres undefined) returned RXFP1 antagonist 1, gsp agonist -169% and CCT modulator -35*.
`N#CC(C#N)=NNc1ccc(-n2ccc(C(F)(F)F)n2)cc1` gave RXFP1 antagonist inconclusive, Mm-Cpn inhibitor -1%, gsp agonist inconclusive, CCT modulator 0, RXFP1 ag 1% and gsp antag 32µM*.
`C[C@H](N)C(=O)c1ccccc1` gave RXFP1 antagonist 14.
Screening COc1cc(OC)c(OC)cc1/C=C1/C(=O)NC(=O)N(Cc2ccccc2)C1=O returned RXFP1 antagonist -64*, Mm-Cpn inhibitor -1%, gsp agonist -3%, CCT modulator 0, RXFP1 ag 0% and gsp antag 10%.
CCc1cc(-c2nnn(CCC3COCCO3)c2CC)cc(CC)c1-c1cn(Cc2ccc3ccccc3c2)nn1 (centres undefined) was read as RXFP1 antagonist 8, gsp agonist -111% and CCT modulator -2.
`Cc1ccc(-c2c(C)n3c4c(=O)n(C)c(=O)n(C)c4nc3n2CCO)cc1` gave RXFP1 antagonist -9 and RXFP1 ag inconclusive.
CCN(C(=O)CN1CC=C(c2ccccc2)CC1)c1c(N)n(Cc2ccccc2)c(=O)[nH]c1=O was read as RXFP1 antagonist -61*, Mm-Cpn inhibitor 0%, gsp agonist 8%[15.4 µM], CCT modulator -1, RXFP1 ag 0% and gsp antag 10%.
`N#CC(C#N)=NNc1ccc([N+](=O)[O-])cc1` gave RXFP1 antagonist -29, Mm-Cpn inhibitor -13%, gsp agonist -19%, CCT modulator 2, RXFP1 ag 1% and gsp antag 50µM*.
For CC(C)N1C(=O)/C(=C/C=C/c2ccco2)C(=O)N(Cc2ccco2)C1=O the results were RXFP1 antagonist -77*, Mm-Cpn inhibitor -1%, gsp agonist -14%, CCT modulator 1, RXFP1 ag 0% and gsp antag inconclusive.
`O=C(Nc1ccc(Cl)cc1C(=O)c1ccccc1)c1ccco1` gave RXFP1 antagonist 2, Mm-Cpn inhibitor -1%, gsp agonist -27%, CCT modulator -2, RXFP1 ag 2% and gsp antag -15%.
Cc1cccc(C(=O)NC2CC3CCCC(C2)N3Cc2ccccc2)c1 (centres undefined) was read as RXFP1 antagonist 4, Mm-Cpn inhibitor 0%, gsp agonist -47%, CCT modulator 1, RXFP1 ag 1% and gsp antag 6%.
COc1ccc(/C=C2/C(=O)N(Cc3ccco3)C(=O)N(C(C)C)C2=O)cc1 was read as RXFP1 antagonist -10, Mm-Cpn inhibitor -2%, gsp agonist inconclusive, CCT modulator 1, RXFP1 ag 2% and gsp antag -2%.
For COC(=O)[C@@H]1N=C(c2ccc(OC)cc2)O[C@]12C(=O)N(Cc1ccc(OC)cc1)c1ccccc12 the results were CCT modulator -47*.
`CCN(CC)S(=O)(=O)c1ccc(NN=C(C#N)C#N)cc1` gave RXFP1 antagonist -18, Mm-Cpn inhibitor 1%, gsp agonist 6%, CCT modulator 1, RXFP1 ag 0% and gsp antag -30%.
`c1ccc(N2CCNCC2)cc1` gave RXFP1 antagonist 17.
For O=C1NC(=O)C(=Cc2ccc(N3CCN(C(=O)c4ccccc4)CC3)c([N+](=O)[O-])c2)C(=O)N1 the results were RXFP1 antagonist -75*, Mm-Cpn inhibitor -7%, gsp agonist 5%[15.4 µM], CCT modulator -3, RXFP1 ag -1% and gsp antag -15%.
For Oc1ccc(Cl)cc1Cc1ccccc1 the results were RXFP1 antagonist -82*!, gsp agonist -3%, CCT modulator 1 and gsp antag 4%.
CC[C@H]1CN2CCc3cc(OC)c(OC)cc3C2C[C@@H]1C[C@H]1NCCc2cc(OC)c(OC)cc21 (some centres undefined) was read as Mm-Cpn inhibitor 2%, CCT modulator -1, RXFP1 ag 3% and gsp antag 11µM*.
Cc1cc(C(C#N)c2ccc(Cl)cc2)c(Cl)cc1NC(=O)c1cc(I)cc(I)c1O (centres undefined) was read as RXFP1 antagonist -112*, Mm-Cpn inhibitor 1%, CCT modulator 1, RXFP1 ag 0% and gsp antag inconclusive.
Screening CN1C(=O)C(=Cc2ccc(N3CCOCC3)c([N+](=O)[O-])c2)C(=O)N(C)C1=O returned Mm-Cpn inhibitor 1% and RXFP1 ag 2%.
O=C1OC(CCN2CCCCC2)OC1(c1ccccc1)c1ccccc1 (centres undefined) was read as RXFP1 antagonist 21.
For O=c1nc(/C=C/c2ccc(Cl)cc2Cl)cc(C(F)(F)F)[nH]1 the results were RXFP1 antagonist -75*, Mm-Cpn inhibitor -2%, gsp agonist inconclusive, CCT modulator 2, RXFP1 ag 0% and gsp antag -5%.

Source: PubChem BioAssay (National Center for Advancing Translational Sciences (NCATS))
